The supplement of paper PMC4022240
± gives the standard deviation.

T1: HaloTag-ATRX ADD domain (163-292)
T1 chain: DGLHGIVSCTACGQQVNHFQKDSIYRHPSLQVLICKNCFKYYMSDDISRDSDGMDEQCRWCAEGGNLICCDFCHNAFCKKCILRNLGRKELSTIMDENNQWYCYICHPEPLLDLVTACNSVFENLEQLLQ


Biological target: T1, HaloTag-ATRX ADD domain (163-292)
Assay: peptide microarray binding signal (635 nm), min-max normalized on array (fraction of array maximum); higher = stronger binding
Conditions: peptide region: Unmod H1 variant; binder concentration: 50 nM
In short: (§1)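 An Axon GenePix 4000B scanned the arrays at 635 nm for signal and at 532 nm to catch misprints. Those arrays held histone 13-mer peptide–cellulose conjugates printed in triplicate on nitrocellulose with a Cy3 tracer, blocked overnight at 4°C and probed for 1 h at 4°C with biotin-labelled HaloTag reader fusions (10 nM to 1 μM) plus streptavidin-Alexa Fluor 647 or with rabbit histone antibodies (1:10,000 to 1:2,000) plus anti-rabbit Alexa 647. Each binding signal is a triplicate-spot mean intensity, scaled min-max within its library.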

Binder	peptide microarray binding signal
PKKAKAAKPKKAP [Unmod H1 variant P K K A K A A K P K K A P]	0.009 ± 0.00089
KPKKATGAATPKK [Unmod H1 variant K P K K A T G A A T P K K]	0.00674 ± 0.0014
EKNNSRIKLGLKS [Unmod H1 variant E K N N S R I K L G L K S]	0.0196 ± 0.00022
AKAVKPKAAKPKT [Unmod H1 variant A K A V K P K A A K P K T]	0.0116 ± 0.00013
ASGSFKLNKKAAS [Unmod H1 variant A S G S F K L N K K A A S]	0.0207 ± 0.0013
TPKKSAKKTPKKA [Unmod H1 variant T P K K S A K K T P K K A]	0.0108 ± 0.0035
AKKPAGAAKKPKK [Unmod H1 variant A K K P A G A A K K P K K]	0.00931 ± 0.00023
KAKKAGAAKAKKP [Unmod H1 variant K A K K A G A A K A K K P]	0.01282 ± 3.1e-05

Same assay, conditions: peptide region: Unmod H1 variant; binder concentration: 500 nM

Binder	peptide microarray binding signal
PKKAKAAKPKKAP [Unmod H1 variant P K K A K A A K P K K A P]	0.01 ± 0.00062
KPKKATGAATPKK [Unmod H1 variant K P K K A T G A A T P K K]	0.00957 ± 0.00063
EKNNSRIKLGLKS [Unmod H1 variant E K N N S R I K L G L K S]	0.0155 ± 0.00098
AKAVKPKAAKPKT [Unmod H1 variant A K A V K P K A A K P K T]	0.00791 ± 0.00033
ASGSFKLNKKAAS [Unmod H1 variant A S G S F K L N K K A A S]	0.00791 ± 0.00049
TPKKSAKKTPKKA [Unmod H1 variant T P K K S A K K T P K K A]	0.0104 ± 0.0011
AKKPAGAAKKPKK [Unmod H1 variant A K K P A G A A K K P K K]	0.00786 ± 0.00022
KAKKAGAAKAKKP [Unmod H1 variant K A K K A G A A K A K K P]	0.0114 ± 0.00065

biological target: HaloTag-ING2 PHD (mouse Ing2 200-280); assay: as above; conditions: peptide region: Unmod H1 variant; binder concentration: 10 nM
In short: as §1

Binder	peptide microarray binding signal
PKKAKAAKPKKAP [Unmod H1 variant P K K A K A A K P K K A P]	0.00424 ± 0.00016
KPKKATGAATPKK [Unmod H1 variant K P K K A T G A A T P K K]	0.003939 ± 2.1e-05
EKNNSRIKLGLKS [Unmod H1 variant E K N N S R I K L G L K S]	0.00585 ± 0.0006
AKAVKPKAAKPKT [Unmod H1 variant A K A V K P K A A K P K T]	0.00304 ± 8.9e-05
ASGSFKLNKKAAS [Unmod H1 variant A S G S F K L N K K A A S]	0.00233 ± 5.8e-05
TPKKSAKKTPKKA [Unmod H1 variant T P K K S A K K T P K K A]	0.00322 ± 4.7e-05
AKKPAGAAKKPKK [Unmod H1 variant A K K P A G A A K K P K K]	0.003103 ± 3e-05
KAKKAGAAKAKKP [Unmod H1 variant K A K K A G A A K A K K P]	0.00424 ± 5.8e-05

same assay, conditions: peptide region: Unmod H1 variant; binder concentration: 100 nM

Binder	peptide microarray binding signal
PKKAKAAKPKKAP [Unmod H1 variant P K K A K A A K P K K A P]	0.00751 ± 0.00063
KPKKATGAATPKK [Unmod H1 variant K P K K A T G A A T P K K]	0.00893 ± 0.00084
EKNNSRIKLGLKS [Unmod H1 variant E K N N S R I K L G L K S]	0.0201 ± 0.0018
AKAVKPKAAKPKT [Unmod H1 variant A K A V K P K A A K P K T]	0.00765 ± 0.00045
ASGSFKLNKKAAS [Unmod H1 variant A S G S F K L N K K A A S]	0.00425 ± 7.2e-05
TPKKSAKKTPKKA [Unmod H1 variant T P K K S A K K T P K K A]	0.0121 ± 0.0049
AKKPAGAAKKPKK [Unmod H1 variant A K K P A G A A K K P K K]	0.00765 ± 0.00058
KAKKAGAAKAKKP [Unmod H1 variant K A K K A G A A K A K K P]	0.00935 ± 0.00021

biological target: anti-H3K4me3 antibody ab8580; assay: as above; conditions: peptide region: Unmod H1 variant; binder concentration: 1:2,000 dilution
In short: as §1

Binder	peptide microarray binding signal
PKKAKAAKPKKAP [Unmod H1 variant P K K A K A A K P K K A P]	0.0006985 ± 6.5e-06
KPKKATGAATPKK [Unmod H1 variant K P K K A T G A A T P K K]	0.000925 ± 2.1e-05
EKNNSRIKLGLKS [Unmod H1 variant E K N N S R I K L G L K S]	0.00196 ± 0.00038
AKAVKPKAAKPKT [Unmod H1 variant A K A V K P K A A K P K T]	0.000774 ± 2.8e-05
ASGSFKLNKKAAS [Unmod H1 variant A S G S F K L N K K A A S]	0.00132 ± 0.0003
TPKKSAKKTPKKA [Unmod H1 variant T P K K S A K K T P K K A]	0.000812 ± 4.4e-05
AKKPAGAAKKPKK [Unmod H1 variant A K K P A G A A K K P K K]	0.0006041 ± 5.8e-06
KAKKAGAAKAKKP [Unmod H1 variant K A K K A G A A K A K K P]	0.000906 ± 2.4e-05

same assay, conditions: peptide region: Unmod H1 variant; binder concentration: 1:10,000 dilution

Binder	peptide microarray binding signal
PKKAKAAKPKKAP [Unmod H1 variant P K K A K A A K P K K A P]	0.00171 ± 3.3e-05
KPKKATGAATPKK [Unmod H1 variant K P K K A T G A A T P K K]	0.00171 ± 5.9e-05
EKNNSRIKLGLKS [Unmod H1 variant E K N N S R I K L G L K S]	0.00137 ± 4.9e-05
AKAVKPKAAKPKT [Unmod H1 variant A K A V K P K A A K P K T]	0.00137 ± 1.3e-05
ASGSFKLNKKAAS [Unmod H1 variant A S G S F K L N K K A A S]	0.000913 ± 1.6e-05
TPKKSAKKTPKKA [Unmod H1 variant T P K K S A K K T P K K A]	0.00137 ± 4.9e-05
AKKPAGAAKKPKK [Unmod H1 variant A K K P A G A A K K P K K]	0.00217 ± 0.0002
KAKKAGAAKAKKP [Unmod H1 variant K A K K A G A A K A K K P]	0.00148 ± 2.9e-05

biological target: anti-H3K9me3 antibody ab8898; assay: as above; conditions: peptide region: Unmod H1 variant; binder concentration: 1:2,000 dilution
In short: as §1

Binder	peptide microarray binding signal
PKKAKAAKPKKAP [Unmod H1 variant P K K A K A A K P K K A P]	0.000589 ± 9.4e-06
KPKKATGAATPKK [Unmod H1 variant K P K K A T G A A T P K K]	0.000408 ± 1.2e-05
EKNNSRIKLGLKS [Unmod H1 variant E K N N S R I K L G L K S]	0.000317 ± 5.6e-06
AKAVKPKAAKPKT [Unmod H1 variant A K A V K P K A A K P K T]	0.000453 ± 1.3e-05
ASGSFKLNKKAAS [Unmod H1 variant A S G S F K L N K K A A S]	0.000257 ± 2.7e-06
TPKKSAKKTPKKA [Unmod H1 variant T P K K S A K K T P K K A]	0.000287 ± 1.1e-05
AKKPAGAAKKPKK [Unmod H1 variant A K K P A G A A K K P K K]	0.000423 ± 8.2e-06
KAKKAGAAKAKKP [Unmod H1 variant K A K K A G A A K A K K P]	0.000423 ± 8.2e-06

same assay, conditions: peptide region: Unmod H1 variant; binder concentration: 1:10,000 dilution

Binder	peptide microarray binding signal
PKKAKAAKPKKAP [Unmod H1 variant P K K A K A A K P K K A P]	0.00773 ± 0.0051
KPKKATGAATPKK [Unmod H1 variant K P K K A T G A A T P K K]	0.00121 ± 2.4e-05
EKNNSRIKLGLKS [Unmod H1 variant E K N N S R I K L G L K S]	0.00098
AKAVKPKAAKPKT [Unmod H1 variant A K A V K P K A A K P K T]	0.000865 ± 9e-06
ASGSFKLNKKAAS [Unmod H1 variant A S G S F K L N K K A A S]	0.00075 ± 1.6e-05
TPKKSAKKTPKKA [Unmod H1 variant T P K K S A K K T P K K A]	0.000865 ± 9e-06
AKKPAGAAKKPKK [Unmod H1 variant A K K P A G A A K K P K K]	0.00104 ± 1.1e-05
KAKKAGAAKAKKP [Unmod H1 variant K A K K A G A A K A K K P]	0.00075 ± 7.9e-06

Biological target: T1, HaloTag-ATRX ADD domain (163-292)
Assay: as above
Conditions: peptide region: Unmod H2A variant; binder concentration: 50 nM
In short: as §1

Binder	peptide microarray binding signal
QGGKARAKAKSRS [Unmod H2A variant Q G G K A R A K A K S R S]	0.0073 ± 0.00042

Same assay, conditions: peptide region: Unmod H2A variant; binder concentration: 500 nM

Binder	peptide microarray binding signal
QGGKARAKAKSRS [Unmod H2A variant Q G G K A R A K A K S R S]	0.0168 ± 0.0004

biological target: HaloTag-ING2 PHD (mouse Ing2 200-280); assay: as above; conditions: peptide region: Unmod H2A variant; binder concentration: 10 nM
In short: as §1

Binder	peptide microarray binding signal
QGGKARAKAKSRS [Unmod H2A variant Q G G K A R A K A K S R S]	0.002507 ± 1.4e-05

same assay, conditions: peptide region: Unmod H2A variant; binder concentration: 100 nM

Binder	peptide microarray binding signal
QGGKARAKAKSRS [Unmod H2A variant Q G G K A R A K A K S R S]	0.00758 ± 0.0021

biological target: anti-H3K4me3 antibody ab8580; assay: as above; conditions: peptide region: Unmod H2A variant; binder concentration: 1:2,000 dilution
In short: as §1

Binder	peptide microarray binding signal
QGGKARAKAKSRS [Unmod H2A variant Q G G K A R A K A K S R S]	0.00164 ± 0.00013

same assay, conditions: peptide region: Unmod H2A variant; binder concentration: 1:10,000 dilution

Binder	peptide microarray binding signal
QGGKARAKAKSRS [Unmod H2A variant Q G G K A R A K A K S R S]	0.001027 ± 1e-05

biological target: anti-H3K9me3 antibody ab8898; assay: as above; conditions: peptide region: Unmod H2A variant; binder concentration: 1:2,000 dilution
In short: as §1

Binder	peptide microarray binding signal
QGGKARAKAKSRS [Unmod H2A variant Q G G K A R A K A K S R S]	0.000302 ± 3.1e-06

same assay, conditions: peptide region: Unmod H2A variant; binder concentration: 1:10,000 dilution

Binder	peptide microarray binding signal
QGGKARAKAKSRS [Unmod H2A variant Q G G K A R A K A K S R S]	0.000404 ± 4.4e-06
